Assay results: PubChem BioAssay AID1439 (NMMLSC, 2008)
The campaign covered roughly 220,000 compounds. About 770 (0.35%) were called active. Roughly 15% stayed inconclusive and do not appear here. Only a selection was taken, and actives are over-represented in it overall. A number with no mark means an inactive call. No stated cut-off is given here; in the data, active means binding response below about 49% or above about 150%; inconclusive means no clear call, values can overlap the other calls; inactive means in between.

These molecules were tested against Guanine nucleotide-binding protein G(o) subunit alpha (Homo sapiens) (UniProt P09471) (assay: RGS7-Galphao binding modulators, primary screen, biochemical, multiplexed bead flow cytometry (AID 1439;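 further: fluorescent Galphao held in activated GDP-AlF4 state binding bead-coupled RGS7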)). Details: at 10 µM, actives lie on both sides.
Guanine nucleotide-binding protein G(o) subunit alpha (Homo sapiens), sequence (P09471 whole entry, looked up): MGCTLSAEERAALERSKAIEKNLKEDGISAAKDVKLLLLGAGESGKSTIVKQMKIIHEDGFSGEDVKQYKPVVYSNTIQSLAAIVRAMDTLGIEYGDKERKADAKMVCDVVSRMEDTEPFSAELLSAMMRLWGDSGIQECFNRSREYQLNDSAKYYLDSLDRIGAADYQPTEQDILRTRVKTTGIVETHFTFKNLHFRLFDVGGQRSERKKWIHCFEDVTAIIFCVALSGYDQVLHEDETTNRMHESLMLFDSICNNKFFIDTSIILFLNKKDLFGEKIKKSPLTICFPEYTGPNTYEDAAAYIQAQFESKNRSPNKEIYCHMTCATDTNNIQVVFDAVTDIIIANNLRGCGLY

| SMILES | binding response (% of control) |
| --- | --- |
| Cc1cc(C)n(CCNCc2c(C(=O)N3C[C@@H](C)O[C@@H](C)C3)nc3ccc(Cl)cn23)n1 | 98.3% |
| CCOC(=O)c1nc(C)n(-c2ccc(Cl)cc2Cl)n1 | 102% |
| Cn1c(=NC(=O)C2CC2)sc2cc(F)cc(F)c21 | 95.6% |
| CCCCOC(=O)Cn1c(=O)n(CC(=O)OCCCC)c2cc(C)ccc21 | 103% |
| CCN(CC)S(=O)(=O)c1ccc(N2CCCC2)c(NS(=O)(=O)c2cccs2)c1 | 103% |
| CC(=O)c1ccc(NC(=O)CSC(=S)N2CCCC2)cc1 | 102% |
| N/C(=N/O)c1cccn1Cc1ccccc1[N+](=O)[O-] | 99.3% |
| CCOc1ccccc1NC(=O)c1cc(S(=O)(=O)N2CCC3(CC2)OCCO3)ccc1F | 15.2% [inhibitor] (active) |
| COc1ccc(C(=O)NC2CCN(C(=S)NCCc3ccccc3)CC2)cc1 | 91.3% |
| COc1cc(CCC(=O)OCC(=O)Nc2cccc(S(N)(=O)=O)c2)cc(OC)c1OC | 91.7% |
| Cc1ccc(N(CC(O)CN2CCCC2)S(=O)(=O)c2ccccc2)cc1 (stereo unspecified) | 99.4% |
| Cc1ccc(N2C(=O)C3C(c4ccccc4)(C2=O)C3(c2ccccc2)c2ccccc2)cc1 (stereo unspecified) | 14.4% [inhibitor] (active) |
| COc1cc2c(cc1OC)CN(C(=O)c1ccc(S(=O)(=O)N3CCCCCC3)cc1)CC2 | 89.7% |
| Cc1ccc2[nH]c(=O)c(CN(CC3COCCO3)C(=O)Nc3ccccc3C)cc2c1 (stereo unspecified) | 102% |
| CC(=O)Nc1nc(N(C)C)nc(N(C)C)n1 | -0.2% [inhibitor] (active) |
| Cc1cc(C)n(CC(O)CN(c2ccccc2)S(=O)(=O)c2ccc3ccccc3c2)n1 (stereo unspecified) | 1.45% [inhibitor] (active) |
| CN(C)c1ccc2c(=O)[nH][nH]c(=O)c2c1 | 104% |
| O=C1NC2(CCCCCC2)C(=O)N1CCS(=O)(=O)Oc1ccccc1 | 97.1% |
| CCOC(=O)c1oc2c(CN3CCN(C)CC3)c(O)ccc2c(=O)c1-c1ccc(Br)cc1 | 318% (active) |
| Cc1cc(C)cc(N(C(C)C(=O)Nc2c(C)n(C)n(-c3ccccc3)c2=O)S(C)(=O)=O)c1 (stereo unspecified) | 101% |
| CN(c1ccccc1)c1ccc(/C=c2\s/c(=C(/C#N)C(=O)C(C)(C)C)n(Cc3ccco3)c2=O)cc1 | 421% (active) |
| COC(=O)CN1C(=O)N/C(=C/c2ccc(OC)c(C)c2OC)C1=O | 103% |
| Nn1c(SCC(=O)Nc2nccs2)nncc1=O | 102% |

| SMILES | binding response (% of control) |
| --- | --- |
| Cc1ccc(NC(=O)NCC(c2cccnc2)N2CCOCC2)cc1 (stereo unspecified) | 100% |
| CN(CCC1CCOCC1)Cc1cn[nH]c1-c1ccc(-c2ccccc2)cc1 | 93% |
| Cc1cc(C)cc(N(CC(=O)Nc2c(C)n(C)n(-c3ccccc3)c2=O)S(C)(=O)=O)c1 | -21.3% [inhibitor] (active) |
| CN1CCN(S(=O)(=O)c2ccc(N3CCN(S(=O)(=O)c4cccs4)CC3)nc2)CC1 | 95.4% |
| CCCC(=O)n1nc(-c2ccccc2)nc1N | 23.4% [inhibitor] (active) |
| O=[N+]([O-])c1ccc2c(c1)C(N1CCOCC1)/C(=C/C1(O)CCCCC1)O2 (stereo unspecified) | 100% |
| Cc1cc(C2=NNC(=Nc3ccc(S(=O)(=O)N4CCOCC4)cc3)SC2)c(C)n1CC1CCCO1 (stereo unspecified) | 104% |
| O=C(Nc1ccccc1Cl)c1ccccc1S(=O)(=O)c1ccccc1[N+](=O)[O-] | 90.2% |
| CN(C)CCn1c(=S)[nH]c2ccc(Cl)cc2c1=O | 97.9% |
| N#Cc1nc(-c2ccc(OCc3ccccc3)cc2)oc1NCCCN1CCOCC1 | 97.2% |
| CCn1c(=N)n(CC(=O)c2cccc(OC)c2)c2ccccc21 | 96.8% |
| CCN(CC)CCOc1ccc2c(c1)C(=NNC(=O)c1ccccn1)c1cc(OCCN(CC)CC)ccc1-2 | 216% (active) |
| N#C/C(C(=S)Nc1ccccc1)=C1/NN=C(N2CCOCC2)N1c1ccccc1 | 97.6% |
| CCOc1ccc(S(=O)(=O)Nc2nccs2)cc1 | 101% |
| COCCNc1nc2nonc2nc1N(C)Cc1ccc(C)cc1 | 101% |
| O=C(CSc1nnc(-c2c[nH]c3ccccc23)o1)c1ccccc1 | 95.2% |
| CCOc1ccc(CN2CCN(Cc3ccc(C)o3)CC2CCO)cc1 (stereo unspecified) | 98.7% |
| CC(C)C(O)C1CCN(Cc2nc(Cc3ccccc3Cl)no2)CC1 (stereo unspecified) | 101% |
| O=C(CN1CCCCCC1)N1c2ccccc2Sc2ccc(C(F)(F)F)cc21 | 89.4% |
| COc1ccccc1NC(=O)C[n+]1ccccc1 | 99.2% |
| C/C(=N\NC(=O)c1cccc(N2CCCC2=O)c1)c1ccc(N)cc1 | 102% |
| Cc1c(CN2CCCC(C(=O)c3cccc(Cl)c3)C2)c(=O)n(-c2ccccc2)n1C (stereo unspecified) | 230% (active) |
| CC(C)(O)C#Cc1ccc(C(=O)N2CCC(C(N)=O)(N3CCCCC3)CC2)cc1 | 101% |

| SMILES | binding response (% of control) |
| --- | --- |
| O=C(OCC(=O)N1CCOCC1)c1ccc(N2CCOCC2)c([N+](=O)[O-])c1 | 102% |
| Fc1ccc(COc2cccc(-c3n[nH]c(=S)o3)c2)cc1 | 103% |
| CCOC(=O)C1C(c2ccc(Cl)cc2)NC(=S)NC1(O)C(F)(F)F (stereo unspecified) | 103% |
| COc1ccc(C(=O)COC(=O)c2ccc3ccccc3n2)cc1 | 39% [inhibitor] (active) |
| N#Cc1nc(Cc2ccccc2)oc1NCCc1ccccc1 | 102% |
| CN1CCN(Cc2c(O)ccc3c2oc(=O)c2ccccc23)CC1 | 99.2% |
| CCOC(=O)c1sc(/N=C/C2=C(O)CC(C)(C)CC2=O)c(C(=O)OCC)c1C | 107% |
| CC1(C)CC(=O)C(CC(=O)N2CCC(Cc3ccccc3)CC2)C(=O)C1 | 106% |
| COC(=O)C1=C(C)N(c2ccc(C)cc2)/C(=C/c2ccc(O)cc2)C1=O | 104% |
| CN(CC(=O)NC1CCCCC1)S(=O)(=O)c1ccc(Br)s1 | 99.1% |
| c1ccc2c(NC3C4CC5CC(C4)CC3C5)nc(N3CCOCC3)nc2c1 (stereo unspecified) | 100% |
| CCc1nnc(NS(=O)(=O)c2ccc(NC(=S)NC(=O)c3cccs3)cc2)s1 | 96.9% |
| CN(C)C(=O)CSc1n[nH]c(-c2ccco2)n1 | 107% |
| CC1=CC=CC2=N/C(=N\S(=O)(=O)c3ccc(F)cc3F)c3ccccc3CN12 | 101% |
| Cc1ccccc1C(=O)Nc1ccc(N2CCCCCC2)cc1 | 91.3% |
| O=[N+]([O-])c1ccc(Sc2n[nH]c(-c3ccco3)n2)nc1 | 105% |
| Cc1cccc2c1N(CCOc1ccccc1)C(=O)C2=O | 86.4% |
| Cc1ccc(S(=O)(=O)/N=C(/Nc2ccc3[nH]c(=O)[nH]c3c2)c2ccccc2)cc1 | 104% |
| CCC(=O)OCCNc1nc(-c2ccccc2)nc2ccccc12 | 110% |
| O=C(Nc1cccc(Cl)c1N1CCOCC1)c1ccc2c(c1)OCCO2 | 108% |
| O=C(Nc1ccc(-n2ccnc2P(=O)(O)c2ccccc2)cc1)c1ccccc1Br | 152% (active) |
| O=C(CSc1nnc(-c2cccs2)n1Cc1ccccc1)N1CCc2ccccc2C1 | 102% |
| COc1cccc(C(=O)NNC(=O)c2ccccc2Br)c1 | 99% |

| SMILES | binding response (% of control) |
| --- | --- |
| COC(=O)c1cc2n(n1)CCCNC2=O | 106% |
| CCC(C)CN1CCC(CO)(Cc2ccccc2Cl)CC1 (stereo unspecified) | 103% |
| CCC(=O)Nc1nc(OC)cc(OC)n1 | 99.2% |
| Cc1ccccc1CN1CCN(C(=O)c2cccc(F)c2)CC1 | 105% |
| COc1ccc(N2C(=O)/C(=C\c3ccco3)N=C2SCC(N)=O)cc1Cl | 93.9% |
| O=C(NC1CC1)c1ccc2c(c1)NC(=O)c1ccccc1S2 | 191% (active) |
| Cc1cccc(C)c1NC(=O)Nc1ccccc1-n1ccnc1 | 99.6% |
| Cc1cc(C)n(-c2ccc(Cl)c(C(=O)O)n2)n1 | 96.7% |
| N#Cc1nc(COc2ccc(-c3ccccc3)cc2)oc1NCc1cccnc1 | 202% (active) |
| COc1ccc(/C(O)=C2\C(=O)C(=O)N(Cc3ccco3)C2c2ccc(OC)cc2OC)cc1 (stereo unspecified) | 98.7% |
| COc1ccc(C2=NOC(COC(=O)c3ccc4ccccc4n3)C2)cc1 (stereo unspecified) | 97% |
| Cc1cc2nc(C)n(CCCNC(=O)Nc3ccccc3)c2cc1C | 180% (active) |
| O=C(COc1ccc(Cl)cc1)N1CCN(c2cccc(C(F)(F)F)c2)CC1 | 104% |
| Cc1c(C(=O)Nc2ccccc2)sc2nc3n(c(=O)c12)CCCCC3 | 94.2% |
| COc1ccc(OC)c(/C=N/NC(=O)CSc2nnc(C)n2-c2ccccc2)c1 | 105% |
| FC(F)(F)c1cccc(Cc2noc(CN3CCC(N4CCCCC4)CC3)n2)c1 | 104% |
| CCOC(=O)C1=NOC(Cn2cc(C(C)=O)c(=O)[nH]c2=O)C1 (stereo unspecified) | 100% |
| CC(C)(C)CN1CCNC(=O)C1CC(=O)NC1Cc2ccccc2C1 (stereo unspecified) | 85.9% |
| O=C(CCn1ccc([N+](=O)[O-])n1)Nc1nccs1 | 97.4% |
| CN1CCNC(=O)C1CC(=O)NCCC1=CCCCC1 (stereo unspecified) | 96.7% |
| Cc1ccc(Cn2ccc(NC(=O)C3C4CCC(C4)C3C(=O)O)n2)cc1 (stereo unspecified) | 99.7% |
| Cc1ccc(Cn2ccc(NC(=O)c3cc(C(C)C)on3)n2)cc1 | 43.9% [inhibitor] (active) |
